Source: PubChem
HT1080NT lethal: kills 2HG-producing HT-1080-NT fibrosarcoma cells. AID 686970. actives 1.6% (n = 360,000). HT-1080-NT fibrosarcoma viability, CellTiter-Glo ATP luminescence, 48 h. Potency, µM (top dose mostly 46.1 µM), for the others: at the top dose activity, negative = less viability, actives largely listed as cytotoxic;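 further: NT is the 2HG producing partner of a matched IDH1 knockdown line; potency means the concentration at half of the fitted maximal effect; 0% = DMSO-treated cells and -100% = media-only wells without cells; nearly all actives have a fitted effect of over 55% in size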
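A 48-hour cytotoxicity screen used HT-1080-NT cells plated 2 hours before compound delivery. ATP-based CellTiter-Glo luminescence measured viability, normalized to DMSO and no-cell controls.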
DT40 TDP1 CPT: growth inhibition of DT40 Tdp1-/-;hTDP1 cells with camptothecin (screen for TDP1 inhibitors); Potency, µM (doses to about 46.2 µM), for the others: at the top dose activity change, negative = growth inhibition, most hits filed as inhibitors; chicken DT40 Tdp1-/-;hTDP1 cells + 20 nM CPT, ATP luminescence, 48 h; actives 12% (n = 420,000); further: potency means the concentration at half of the fitted maximal effect; nearly all actives have a fitted effect of over 55% in size
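Cell growth measured by CellTiter-Glo luminescence after a minimum 48 h, 37 C compound exposure with 20 nM CPT in Tdp1-knockout DT40 cells stably expressing hTDP1, seeded 400/well; qHTS titration format.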
TDP1 cell noCPT: qHTS for Inhibitors of human tyrosyl-DNA phosphodiesterase 1 (TDP1): qHTS in cells in absence of CPT. DT40 Tdp1-/- hTDP1 cells, no CPT, ATP luminescence, 48 h. Potency, µM (titrated, usually from 46.2 µM), for inactives: at the top dose activity change, negative = growth inhibition, usual class: inhibitors. actives 15% (n = 420,000). AID 686978, 2013; further: potency means the concentration at half of the fitted maximal effect; nearly all actives have a fitted effect of over 55% in size
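Chicken DT40 Tdp1-/- cells complemented with human TDP1, screened without camptothecin (DMSO vehicle only), 400 cells/well. Compounds pin-transferred, cells incubated at 37 °C for at least 48 hr. Growth read as ATP-dependent luminescence (CellTiter-Glo, 30 min at RT).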
HT1080 IDH1KD tx: toxicity to HT-1080 IDH1 knockdown cells (counter line); AID 686971; HT-1080 IDH1 knockdown viability, ATP luminescence, 48 h; Potency, µM (titrated, usually from 46.1 µM), for the others: at the highest dose activity, negative = toxicity, usual class: cytotoxic; actives 2% (n = 360,000);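 further: potency means the concentration at half of the fitted maximal effect; 0% = DMSO wells and -100% = cell-free medium wells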
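Knockdown cells (IDH1KD HT-1080) received compounds 2 h after plating at 750 cells/well and were kept 48 h at 37 °C in 5% FBS RPMI. A CellTiter-Glo luminescence read gave % activity for curve fitting.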
IL-1B inflam inh: inflammasome signaling inhibition, IL-1 beta readout. THP-1 LPS/ATP IL-1B secretion, AlphaLISA, 16 h; hits give low values. activity change, % at 57.5 µM. actives 4.7% (n = 360,000). AID 743279; in the data active means activity change below about -50%; inconclusive means mostly about -30% to -49%
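Secreted IL-1B measured by AlphaLISA bead assay after 16 h compound exposure of THP-1 cells; compounds (final up to 57.5 uM) added 1 h before LPS (250 ng/mL) and ATP (1.25 mM) stimulation; lower signal means less secretion.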
ELG1 repair inh: ELG1-dependent DNA repair inhibition; HEK293T ELG1-luciferase reporter, luminescence, 16 h; DNA damage induced by 5-fluorouridine; Potency, µM (series often up to 46.1 µM), inactives show top-dose activity change, negative = inhibition, hits mostly inhibitors; actives 2.3% (n = 330,000); AID 504467; further: potency means the concentration at half of the fitted maximal effect; nearly all actives have a fitted effect of over 55% in size
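Reporter activity after DNA damage by 5-fluorouridine is monitored. Compound-treated cells incubate 16 hr at 37 °C, then ONE-Glo is added for 30 min before luminescence reading.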
Active calls of the source: *; [ ] = another dose, or the depositor's remark. Only some compounds are listed: those with a hit (about 19% of all), similar ones and a draw of the others. Unless noted, the call rests on the fitted dose curve; in most records, active means well fitted curve in the direction sought with a large enough effect; inconclusive means small, poorly fitted or top-dose-only effect, or another doubt; inactive means no such curve, though single readings can be large; an effect the other way counts as inactive or inconclusive. Unless noted, on the % scale 0 is the no-effect control and ±100 the full control effect.

How did O=C(/C=C/c1ccc(Br)cc1)N1CCN(c2cccc(C(F)(F)F)c2)CC1 do in these assays?
HT1080NT lethal: inconclusive; DT40 TDP1 CPT: inconclusive; TDP1 cell noCPT: inconclusive; HT1080 IDH1KD tx: -9%; IL-1B inflam inh: inconclusive; ELG1 repair inh: 9%

How did Cc1cc(C)cc(NC(=O)N2CCNC(=O)C2CC(=O)Nc2cc(Cl)ccc2Cl)c1 (stereo unspecified) do in these assays?
HT1080NT lethal: -2%; DT40 TDP1 CPT: inconclusive; TDP1 cell noCPT: inconclusive; HT1080 IDH1KD tx: 6%; IL-1B inflam inh: -57*; ELG1 repair inh: -19%

What do the screens show for `CCCSc1nnc(NC(=O)Nc2ccc(C)cc2)s1`?
HT1080NT lethal: 10%; DT40 TDP1 CPT: inconclusive; TDP1 cell noCPT: inconclusive; HT1080 IDH1KD tx: 12%; IL-1B inflam inh: 22; ELG1 repair inh: 2%

How did COC(=O)c1sccc1NC(=O)CN(C)NS(=O)(=O)c1ccc(Cl)cc1 do in these assays?
HT1080NT lethal: inconclusive; DT40 TDP1 CPT: inconclusive; TDP1 cell noCPT: 18µM*; HT1080 IDH1KD tx: -24%; IL-1B inflam inh: -10; ELG1 repair inh: -2%

How did O=C(CCCc1nc(-c2ccc(Cl)cc2)no1)Nc1cccnc1 do in these assays?
HT1080NT lethal: -2%; DT40 TDP1 CPT: 16µM*; TDP1 cell noCPT: 15µM*; HT1080 IDH1KD tx: inconclusive; IL-1B inflam inh: 35; ELG1 repair inh: inconclusive

What do the screens show for `CC(=O)N(C)c1nc(-c2ccc(Cl)cc2)cs1`?
HT1080NT lethal: 5%; DT40 TDP1 CPT: -25%; TDP1 cell noCPT: -11%; HT1080 IDH1KD tx: 0%; IL-1B inflam inh: -2; ELG1 repair inh: inconclusive

What do the screens show for `COc1ccc(CNC(=O)CCCN2C(=O)CSc3c2c(C)nn3-c2ccccc2)c(OC)c1`?
DT40 TDP1 CPT: inconclusive; TDP1 cell noCPT: 16µM*

Results for Cc1cccc2c1-c1sc(C(=O)Nc3cccc([N+](=O)[O-])c3C)cc1CO2 ?
HT1080NT lethal: -10%; DT40 TDP1 CPT: inconclusive; TDP1 cell noCPT: 23µM*; HT1080 IDH1KD tx: -2%; IL-1B inflam inh: -52*; ELG1 repair inh: inconclusive

Results for CCN1CCN(c2ccc(S(=O)(=O)N3CCCCC3)cc2NC(=O)COc2ccc(F)cc2Cl)CC1 ?
HT1080NT lethal: 21µM*; DT40 TDP1 CPT: 21µM*; TDP1 cell noCPT: inconclusive; HT1080 IDH1KD tx: 18µM*; IL-1B inflam inh: inconclusive; ELG1 repair inh: -17%

How did Cc1cccc(C)c1NC(=O)C(C)Sc1n[nH]c(-c2ccncc2)n1 (stereo unspecified) do in these assays?
HT1080NT lethal: 11%; DT40 TDP1 CPT: -20%; TDP1 cell noCPT: -19%; HT1080 IDH1KD tx: 11%; IL-1B inflam inh: 20; ELG1 repair inh: 7%

How did Cc1nc2ccccc2c2c1C(=O)NC2=O do in these assays?
ELG1 repair inh: -16%

Results for CCOC(=O)c1cc(-c2ccccc2)sc1NC(=O)C(C)N1C(=O)c2ccccc2C1=O (stereo unspecified) ?
HT1080NT lethal: 27%; DT40 TDP1 CPT: -5%; TDP1 cell noCPT: -4%; HT1080 IDH1KD tx: 22%; IL-1B inflam inh: -53*; ELG1 repair inh: 6%

What do the screens show for `O=C(CCN1C(=O)/C(=C\c2ccccc2F)SC1=S)N1CCOCC1`?
HT1080NT lethal: -4%; DT40 TDP1 CPT: inconclusive; TDP1 cell noCPT: 0.73µM*; HT1080 IDH1KD tx: 3%; IL-1B inflam inh: -2

Results for CN1CCSc2ccc(C(=O)Nc3cccc(F)c3)cc21 ?
HT1080NT lethal: -20%; DT40 TDP1 CPT: inconclusive; TDP1 cell noCPT: inconclusive; HT1080 IDH1KD tx: -19%; IL-1B inflam inh: -53*; ELG1 repair inh: inconclusive

Results for COc1ccc(CCNC(=O)c2cnn(-c3ccc(F)cc3)c2C2CCN(C(=O)OC(C)(C)C)CC2)c(OC)c1 ?
DT40 TDP1 CPT: inconclusive; TDP1 cell noCPT: 13µM*

How did CC(O)CN(CCN(CC(C)O)CC(C)O)CC(C)O (stereo unspecified) do in these assays?
DT40 TDP1 CPT: 5%; TDP1 cell noCPT: 0%

How did COCc1[nH]nc2c1C(c1ccc(F)cc1F)C(C#N)=C(N)O2 (stereo unspecified) do in these assays?
HT1080NT lethal: -2%; DT40 TDP1 CPT: 5%; TDP1 cell noCPT: -22%; HT1080 IDH1KD tx: 1%; IL-1B inflam inh: inconclusive; ELG1 repair inh: 12%

Results for COc1ccc(C2C(=O)N(C3CCCCC3)CC(=O)N2Cc2ccco2)cc1 (stereo unspecified) ?
HT1080NT lethal: -3%[9.24 µM]; DT40 TDP1 CPT: -25%; TDP1 cell noCPT: inconclusive; HT1080 IDH1KD tx: -22%; IL-1B inflam inh: 0; ELG1 repair inh: -29%

How did CC(C)(C)c1ccc(/C=N/Nc2nncn2N)cc1 do in these assays?
HT1080NT lethal: -20%; DT40 TDP1 CPT: -19%; TDP1 cell noCPT: -3%; HT1080 IDH1KD tx: inconclusive; IL-1B inflam inh: -23; ELG1 repair inh: inconclusive

How did CC(=O)c1ccc(NC(=O)CSc2ccc3nc(-c4ccccc4)cn3n2)cc1 do in these assays?
DT40 TDP1 CPT: inconclusive; TDP1 cell noCPT: 26µM*

How did COc1ccc(C(C)(C)C)cc1NC(=O)CN1C(=O)C(=O)N(Cc2ccco2)C1=O do in these assays?
HT1080NT lethal: 0%; DT40 TDP1 CPT: 1%; TDP1 cell noCPT: 2%; HT1080 IDH1KD tx: 1%; IL-1B inflam inh: 4; ELG1 repair inh: 11%

What do the screens show for `COc1ccc(C)cc1NC(=O)c1ccc(=O)n(Cc2ccccc2)c1`?
DT40 TDP1 CPT: inconclusive; TDP1 cell noCPT: 23µM*

Results for CCOc1ccc(CCNC(=O)COC(=O)c2cc(=O)[nH]c3ccccc23)cc1OCC ?
HT1080NT lethal: -3%; DT40 TDP1 CPT: -19%; TDP1 cell noCPT: -9%; HT1080 IDH1KD tx: -5%; IL-1B inflam inh: 10; ELG1 repair inh: 10%

How did COC(=O)c1c(C)oc2ccc(N(C(=O)c3ccncc3)S(=O)(=O)c3ccc(Br)cc3)cc12 do in these assays?
DT40 TDP1 CPT: 8.2µM*; TDP1 cell noCPT: 3.7µM*
